Assay outcomes: PubChem, Broad Institute
The list is not random: actives were taken first. Their share in the collection is about 3.1%.
HIV Env fusion: HIV envelope-mediated fusion inhibition. HeLa-JRFL Env/CEM21 cell fusion, luciferase. inhibition, % at 12.3 µM. actives 1.1% (n = 360,000). AID 651610;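 active means mean replicate inhibition score of at least 50 and every replicate individually at or above 50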
C2C12 statin: protects C2C12 myotubes from simvastatin toxicity | ATP luminescence, 48 h; scaled: DMSO 0, geranylgeraniol control 100 | rescue of ATP level, % at 7.49 µM | actives 0.78% (n = 330,000);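 active means mean ATP rescue above about 67%, or every replicate alone reaching that limit, limit read from the data, passing the limit was not always enough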;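 further: myotubes were challenged with 10 µM simvastatin during compound exposure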
miR122 inh: inhibitors of miR-122 in Huh7 cells; Huh7 miR-122 Renilla luciferase sensor, 48 h; neutral wells = 0, positive control = 100; activation (reporter increase), % at 12.5 µM; actives 0.3% (n = 340,000); AID 602342;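 active means mean replicate activation score at least 90 and every replicate individually at or above 90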;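 further: higher luciferase means less miR-122 activity so hits act as miR-122 inhibitors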
EWS-Fli block: EWS/Fli transcriptional activity inhibition; inhibition, % at 12.6 µM; actives 0.67% (n = 350,000); A673 NR0B1-luciferase reporter, viability-normalised;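 active means mean inhibition of at least 50% after viability correction, with every replicate also passing that limit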;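 further: firefly luciferase signal divided by Alamar Blue viability fluorescence both relative to DMSO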
INS-1E GSIS act: GLuc luminescence reporter in INS-1E cells, primary screen for activators of glucose-dependent secretion of insulin; INS-1E GLuc reporter insulin secretion, 2-3 h; activation, % at 16.6 µM; actives 0.61% (n = 370,000);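 active means lowest replicate activation of at least 40%, so every replicate reaches that level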
PAX8 inh HTS: inhibitors of PAX8 transcriptional activity in RMG-I cells; RMG-I TPO-luciferase reporter, SteadyGlo, 24 h; inhibition, % at 12.6 µM; actives 1.2% (n = 360,000); AID 652154;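 active means mean replicate inhibition at least 60% with every replicate also reaching 60%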;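 further: luciferase light reporting Pax8 driven TPO promoter activity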
Numbers stand for hits; - = inactive; . = no result given; [ ] = dose if it differs, or a comment.

SMILES	HIV Env fusion	C2C12 statin	miR122 inh	EWS-Fli block	INS-1E GSIS act	PAX8 inh HTS
C[C@H](CO)N1C[C@H](C)[C@H](CN(C)S(=O)(=O)c2cn(C)cn2)OCCCC[C@H](C)Oc2ccc(NC(=O)CCCN(C)C)cc2C1=O	-	.	-	-	-	-
CCCNC(=O)Nc1ccc2c(c1)C(=O)N(C)C[C@@H](OC)[C@@H](C)CN(CCC)[C@@H](C)CO2	-	-	.	-	-	-
C[C@H](CO)N1C[C@H](C)[C@@H](CN(C)S(=O)(=O)c2ccc(F)cc2)Oc2ccc(NC(=O)Cn3cnnn3)cc2C1=O	-	-	-	-	-	.
CCN(CC)C(=O)c1scc2c1OCCO2	.	120	-	.	.	.
Cc1nnc(SCC(=O)Nc2cc(C(N)=O)cc(C(N)=O)c2)n1-c1ccccc1	-	-	-	-	-	-
COc1ccc([Si](C)(C)[C@H]2[C@H](CCO)O[C@@]3(C(=O)N(Cc4ccccc4)c4ccc(N5CCOC5=O)cc43)[C@@H]2C)cc1	-	.	.	-	.	-
CCC(=O)N1C[C@@H](C)[C@H](OC)CN(C)C(=O)c2ccc(NC(=O)c3cc(C)on3)cc2OC[C@@H]1C	-	-	-	-	-	-
CO[C@H]1CN(C)C(=O)c2cc(NC(=O)c3nc4ccccc4s3)ccc2OC[C@@H](C)NC[C@@H]1C	.	-	.	53.7	-	-
O=[N+]([O-])c1ccc(Cl)cc1Sc1nc2ccccc2o1	.	-	-	-	-	.
C[C@@H]1CCCCO[C@H](CN(C)S(=O)(=O)c2cccs2)[C@H](C)CN([C@@H](C)CO)C(=O)c2cc(NC(=O)Cc3ccccc3)ccc2O1	-	.	-	-	-	-
c1ccc(CCN2CCN=C2Nc2ccccc2)cc1	-	-	-	-	42.5	-
O=C(C[C@H]1C[C@H]2c3cc(NC(=O)NC4CCCC4)ccc3O[C@H]2[C@@H](CO)O1)NCC1CC1	-	-	-	-	-	-
CC1CCN(CCc2nc3cc(NS(=O)(=O)c4ccccc4)ccc3n2C)CC1	-	.	-	.	.	93
C[C@@H]1CCCCO[C@H](CN(C)C)[C@H](C)CN([C@@H](C)CO)C(=O)c2cc(NC(=O)c3ccncc3)ccc2O1	-	-	-	-	-	-
CC(C)NC(=O)Nc1ccc2c(c1)C(=O)N([C@H](C)CO)C[C@@H](C)[C@H](CN(C)S(C)(=O)=O)OCCCC[C@@H](C)O2	-	.	-	-	-	-
COc1ccc(C#Cc2ccc([C@H]3[C@@H](CO)N4CCCCN(C(=O)Nc5cccc(F)c5)C[C@H]34)cc2)cc1	.	-	-	-	-	75.5
COc1ccc(-c2noc(Cc3cccs3)n2)cc1	.	93	-	.	.	.
C[C@@H]1CN([C@@H](C)CO)S(=O)(=O)c2ccc(C#Cc3ccc(F)cc3)cc2O[C@@H]1CN(C)C(=O)NC1CCCCC1	-	-	-	-	-	85
CC(C)NC(=O)N1[C@@H]2c3cccc(=O)n3C[C@@H]2[C@@H](CO)[C@@H]1C(=O)N1CCc2ccccc2C1	-	-	.	-	-	-
CO[C@H]1CN(C)C(=O)c2cc(NS(=O)(=O)c3ccccc3C)ccc2OC[C@H](C)N(S(C)(=O)=O)C[C@H]1C	-	-	-	-	-	-
C=CCN1C(=O)[C@]2(O[C@H](CCO)[C@@H]([Si](C)(C)c3ccc(OC)cc3)[C@@H]2C)c2ccccc21	-	.	.	-	.	94
CCOC(=O)c1c2n(c3ccc(OC(C)=O)cc13)CCC2	-	-	-	-	48	-
O=C(Nc1nc2c(s1)CCCC2)c1ccc(Br)o1	.	112	-	.	-	.
Cc1ccc(-c2nn(Cc3ccccc3)cc2C(=O)N2CCN(c3ccccn3)CC2)cc1	-	-	107.3	-	-	-
COc1ccc(C(=O)N2CCN(c3ccc([N+](=O)[O-])c(NCCc4ccc(OC)c(OC)c4)c3)CC2)cc1	76.8	.	-	.	-	-
SMILES	HIV Env fusion	C2C12 statin	miR122 inh	EWS-Fli block	INS-1E GSIS act	PAX8 inh HTS
C[C@H](CO)N1C[C@H](C)[C@H](CN(C)C(=O)NC2CCCCC2)Oc2ccc(NC(=O)Cc3cn(C)c4ccccc34)cc2CC1=O	.	-	-	-	-	-
O=C(NCCc1ccc(F)cc1)Nc1ccc([N+](=O)[O-])cc1	-	-	-	.	-	-
Cc1ccc2c(c1)sc(=NC(=O)c1cccs1)n2C	-	.	.	78	-	-
COc1ccc(/C=C/C(=O)NC(=S)NN2CCCCC2c2cccnc2)cc1OC (configuration not stated)	-	.	.	-	70	-
Cc1nn(C(=O)c2ccco2)c(C)c1Sc1ccc(Cl)cc1	-	.	.	.	-	-
COc1ccc2nc3ccccc3nc2c1NC(=O)c1ccc(Cl)cc1	-	-	-	.	70	-
CS(=O)(=O)Nc1ccc2c(c1)[C@@H]1C[C@@H](CC(=O)N3CCCCC3)O[C@@H](CO)[C@@H]1O2	.	-	-	-	-	-
CCNS(=O)(=O)c1cc(Br)ccc1OC	-	-	248	.	.	.
CN1/C(=C\C(=O)COC(=O)c2nccnc2N)C(C)(C)c2ccccc21	58	-	.	-	-	-
COc1cccc(S(=O)(=O)N2CCCCN3[C@H](C2)[C@@H](c2ccc(C#CC(C)C)cc2)[C@@H]3CO)c1	.	.	-	-	-	-
COc1ccccc1-c1ccc([C@H]2[C@H](CO)N(C(C)=O)C23CN(C(C)=O)C3)cc1	.	.	.	-	-	.
C[C@@H]1CN([C@@H](C)CO)C(=O)c2cc(NC(=O)Nc3cccc4ccccc34)ccc2O[C@@H]1CN(C)Cc1ccc(C(=O)Nc2ccccc2N)cc1	.	136.5	-	-	-	.
COc1cc2cc(c1Cl)N(C)C(=O)CC(OC(=O)C(C)N(C)C(C)=O)C1(C)OC1C(C)C1CC(O)(NC(=O)O1)C(OC)C=CC=C(C)C2 (configuration not stated)	-	.	-	-	-	74.2
C[C@@H]1CCCCO[C@@H](CN(C)Cc2ccc(Cl)c(Cl)c2)[C@@H](C)CN([C@@H](C)CO)C(=O)c2cc(NS(=O)(=O)c3cn(C)cn3)ccc2O1	-	.	-	-	-	-
Cc1ccc(C(=O)c2cc([N+](=O)[O-])ccc2N2CCCCC2)cc1	-	.	.	.	-	88
CSc1nnc(NC(=O)c2ccc3c(c2)OCO3)s1	-	-	-	61.7	-	-
C[C@@H]1CCCCO[C@H](CN(C)S(=O)(=O)c2ccc(Cl)cc2)[C@H](C)CN([C@H](C)CO)C(=O)c2cc(NS(=O)(=O)c3ccc(Cl)cc3)ccc2O1	-	.	-	-	-	-
CCS(=O)(=O)N1CCC2(CC1)CN(C(=O)CN1CCOCC1)[C@@H](CO)c1c2c2ccc(OC)cc2n1C	.	.	.	-	-	.
